Measurements taken from PubChem BioAssay AID485364 (National Center for Advancing Translational Sciences (NCATS), 2010).
Hit rate of the full screen: of about 360,000 compounds, about 11,000 (3.1%) were called active. Entries that show only a call come without a potency. Not shown: some 4% with an inconclusive outcome. Calls come from the whole dose curve; as a rule, active = well fitted inhibition curve with a large enough effect; inconclusive = small, poorly fitted or top-dose-only effect; inactive = no such curve, though single readings can be large or run the other way. This excerpt belongs to a sample that is enriched for actives.

Target: Schistosoma mansoni thioredoxin glutathione reductase (TGR) (UniProt Q962Y6)
Experiment: qHTS Assay for the Inhibitors of Schistosoma Mansoni Peroxiredoxins; note: nearly all actives have a fitted effect of over 60% in size
Conditions: purified TGR, DTNB reduction, TNB absorbance 405 nm; series mostly up to 114 µM
Method in brief: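 TGR 20 nM + NADPH 100 uM (dispensed conc.), cpd preinc 15 min RT; start with NADPH (500 uM addition) then DTNB (15 mM addition). Kinetic TNB absorbance, 405 nm filter. Four-parameter Hill fit across titration.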
Potency is the fitted concentration of half-maximal effect.

| Structure (SMILES) | Potency |
| --- | --- |
| COc1cccc(-c2nc(CS(=O)(=O)CC(=O)N3CCN(c4cc(C)ccc4C)CC3)c(C)o2)c1 | inactive |
| COc1ccccc1-c1cc(C(F)(F)F)nc(S(=O)(=O)CCCC(=O)Nc2cc(C)ccc2O)n1 | inactive |
| CCOc1ccc(C(C)=O)cc1COC(=O)CNC(=O)c1cccs1 | 11.2 µM (active) |
| CC(C)(C)c1ccc(/C=C2\Oc3c(ccc(O)c3CN3CCN(CCO)CC3)C2=O)cc1 | 50.1 µM (active) |
| COC(=O)c1ccc(COC(=O)c2cnccn2)cc1 | inactive |
| Cc1cccc(N2CCN(C(=O)CCn3c(=O)c4cccn4c4cccnc43)CC2C)c1 (stereo not drawn) | inactive |
| CC(/C=C/C1(O)C(C)CC(=O)CC1(C)C)OC1OC(CO)C(O)C(O)C1O (stereo not drawn) | 25.1 µM (active) |
| Cc1oc(-c2ccccc2F)nc1CS(=O)(=O)CC(=O)NCCCN(C)C1CCCCC1 | inactive |
| CC(=O)N1CCN(CC(C)(C)NS(=O)(=O)c2ccc(C)cc2)CC1 | inactive |
| Cc1oc2ncnc(N3CCOCC3)c2c1C(=O)NCCc1ccccc1 | inactive |
| O=c1/c(=C/c2ccc(CNS(=O)(=O)c3ccccc3)o2)sc2n1CCN=2 | 25.1 µM (active) |
| CCCCCC(O)(CCN1CCCCC1)c1ccccc1 (stereo not drawn) | 31.6 µM (active) |
| CC1Cc2cc(S(=O)(=O)CCC(=O)NCc3ccc(Cl)cc3)ccc2N1C(=O)C1CC1 (stereo not drawn) | inactive |
| C#CCOCCOCCOCCNc1nc(N2CCN(C(=O)[C@H](CCC(=O)O)n3cc(C(N)CO)nn3)CC2)nc(N2CCN(C(=O)[C@H](Cc3ccc(O)cc3)n3cc(C(N)[C@H](C)CC)nn3)CC2)n1 (stereo partly drawn) | 35.5 µM (active) |
| COc1ccc(-n2c(=O)c3sc4ccccc4c3n(CC(=O)Nc3cccc(C)c3)c2=O)cc1 | inactive |
| O=C(CC1N=C2c3ccccc3N=C(SCc3ccc(F)cc3)N2C1=O)NCc1cccs1 (stereo not drawn) | inactive |
| Cc1oc2ccc(O)c(CN3CCOCC3)c2c1C(=O)Nc1cccc(Cl)c1C | inactive |
| O=C(CSc1ccc(-c2ccco2)nn1)NCc1ccc2c(c1)OCO2 | 12.6 µM (active) |
| CCOC(=O)Nc1ccc2c(c1)N(C(=O)CCN1CCN(CCO)CC1)c1ccccc1CC2 | inactive |
| Cc1ccc(-n2c(-c3ccc(Cl)cc3)n[nH]c2=S)cc1 | inactive |
| COc1cc(Cn2c(N)c(C(=O)NCc3ccco3)c3nc4ccccc4nc32)cc(OC)c1OC | 7.08 µM (active) |

| Structure (SMILES) | Potency |
| --- | --- |
| Cc1cccc(NC(=O)N2CCC(CN3CCc4ccccc4C3)CC2)c1C | inactive |
| CCOC(=O)c1ccc(-c2ccc(/C=C(\C#N)C(=O)Nc3ccc(C)cc3)o2)cc1 | inactive |
| CC1CCC(N2CC(=O)N(CCC3=CCCCC3)C(c3ccc(F)cc3)C2=O)CC1 (stereo not drawn) | inactive |
| O=C(NC(=S)Nc1ccc(S(=O)(=O)Nc2ncccn2)cc1)c1cccc(Br)c1 | 20 µM (active) |
| CC(=O)Nc1ccc(NC(=O)CCCNC(=O)c2ccc(Cl)cc2)cc1 | inactive |
| COc1ccc(C)cc1NC(=O)C(=O)NCCc1sc(-c2cccc(C)c2)nc1C | inactive |
| Cc1ccc(NC(=O)c2cn3c4c(ccc(Cl)c4c2=O)OC(C)C3)cc1C (stereo not drawn) | inactive |
| CC(C)(C)NC(=O)CSc1nc(-c2ccc(F)cc2)cc(C(F)(F)F)n1 | inactive |
| CCc1ccc(NC(=O)c2cc(S(=O)(=O)NC3CCCCCC3)ccc2F)cc1 | inactive |
| CCOc1ccc(Nc2ncnc3scc(-c4ccc(OC)cc4)c23)cc1 | inactive |
| O=C(O)c1ccccc1NC(=O)c1ccccc1-c1ccccc1C(=O)O | inactive |
| CCC1CCCCN1S(=O)(=O)c1ccc(NC(=O)c2cc(=O)c3ccccc3o2)cc1 (stereo not drawn) | inactive |
| COc1cccc(OCC(=O)NNC(=O)c2cnccn2)c1 | inactive |
| CCOC(=O)C(NS(=O)(=O)c1ccc(C)cc1)(C(F)(F)F)P(=O)(OCC(C)C)OCC(C)C (stereo not drawn) | 22.4 µM (active) |
| CC(=O)Nc1ccc(N2C(=O)C3C4C=CC(CC4)C3C2=O)cc1 (stereo not drawn) | inactive |
| CCCCN1C(=O)c2[nH]nc(-c3ccccc3O)c2C1c1cccc(OCc2ccccc2)c1 (stereo not drawn) | inactive |
| CCOC(=O)c1c(C)oc2nc(C)nc(N3CCN(c4ccc(OC)cc4)CC3)c12 | inactive |
| O=S(=O)(c1ccc(Br)cc1)c1nc(-c2ccccc2)oc1NCc1cccnc1 | inactive |
| CC1=C(C)C(=O)OC(C(C)C2CCC3C4CC=C5CC(OC6OC(COC7OC(CO)C(O)C(O)C7O)C(O)C(O)C6O)CC(O)C5(C)C4CCC23C)C1 (stereo not drawn) | inactive |
| Cc1ccccc1-c1nc(CS(=O)(=O)CC(=O)Nc2cc(Cl)cc(Cl)c2)c(C)o1 | inactive |
| O=C(C1=C[C@H](c2ccc(C(F)(F)F)cc2)C[C@H](OCc2ccc(CO)cc2)O1)N1CCN(Cc2ccccc2)CC1 | 28.2 µM (active) |

| Structure (SMILES) | Potency |
| --- | --- |
| CC(C)C(NC(=O)c1ccc(Cl)cc1)C(=O)O (stereo not drawn) | inactive |
| COc1ccccc1N1CCN(CC(=O)NC(=O)NCc2ccco2)CC1 | inactive |
| CC(C)c1ccc2oc(-c3cc(NC(=O)c4cccs4)ccc3Cl)nc2c1 | inactive |
| CC(CNC(=O)c1nnc(Cc2cccc(F)c2)o1)c1ccccc1 (stereo not drawn) | inactive |
| COc1c(O)cc2oc(-c3ccc(O)c(O)c3)cc(=O)c2c1O | 39.8 µM (active) |
| CC(=O)N(Cc1cc(=O)[nH]c2ccccc12)c1ccc(C)cc1C | inactive |
| Cc1ccc(NC(=O)C(Cc2ccccc2)NS(=O)(=O)c2ccc3c(c2)oc(=O)n3C)cc1C (stereo not drawn) | inactive |
| COC(=O)c1scc(-c2ccccc2)c1S(=O)(=O)Nc1ccccc1 | inactive |
| CC(=O)c1ccc(NC(=O)COc2ccccc2-c2nc(-c3ccccc3)no2)cc1 | inactive |
| CC1Cc2cc(S(=O)(=O)CCC(=O)Nc3ccc(F)c(Cl)c3)ccc2N1C(=O)C1CC1 (stereo not drawn) | inactive |
| Cc1ccc(C(=O)Cc2nnc(C)s2)cc1 | 10 µM (active) |
| Cc1nccc(-c2ccc(-n3c(C)ccc3C)cc2)n1 | 39.8 µM (active) |
| Cc1csc2nc(COc3ccc(NC(=O)COc4ccccc4)cc3)cc(=O)n12 | inactive |
| O=C(NC1CC(=O)N(c2ccccc2)C1)c1ccco1 (stereo not drawn) | inactive |
| C=CC1C(OC2OC(CO)C(O)C(O)C2O)OC=C(C(=O)OC)C1CC1CC(=O)CC(CC(=O)CCc2ccc(O)cc2)O1 (stereo not drawn) | inactive |
| NC(=O)CCN1CCN(S(=O)(=O)/C=C/c2ccccc2)CC1 | inactive |
| Cc1oc(C)c2c(=O)cc(-c3ccc4c(c3)OCO4)cc(OC(=O)c3ccc(Cl)cc3)c12 | inactive |
| Cc1cc(C)cc(NC(=O)CSc2nc(=O)n(CCN3CCOCC3)c3c2CCC3)c1 | inactive |
| S=C(NCc1ccc2c(c1)OCO2)NCc1ccco1 | 35.5 µM (active) |
| Cc1occc1C(=O)NNC(=S)NCC(C)C | inactive |
| Cc1nc(N2CCOCC2)c2c(C(=O)NCc3cccc(Cl)c3)c(C)oc2n1 | inactive |
